This is a sample that favours compounds with a hit; in the whole collection about 4.8% have one here.
ATXN2 expr inh = ATXN2 expression inhibition; HEK-293 ATXN2-luciferase reporter, luminescence, 24 h; Potency, µM (series often up to 57 µM), inactives show top-dose activity change, negative = inhibition, usual class: inhibitors; 360,000 tested, 0.72% active; AID 1745845; note: potency is the fitted concentration of half-maximal effect; % is set by controls: 0 for no effect and ±100 for the full control effect; nearly all actives have a fitted effect of over 55% in size
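ATXN2-luciferase reporter cells (luciferase flanked by upstream and downstream ATXN2 gene portions) were treated 24 h at 37 °C with compounds at up to 57 uM. SteadyGlo luminescence gave expression; GF-AFC fluorescence gave viability.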
S2 tox = viability counter-screen for ATXN expression inhibitors; AID 651635; Potency, µM (top dose mostly 56.7 µM), most hits filed as cytotoxic; 400,000 tested, 0.49% active; S2 cells (HEK-293 line with an ATXN2-luciferase reporter) viability, CellTiter-Fluor protease fluorescence, 24 h; note: potency is the fitted concentration of half-maximal effect; nearly all actives have a fitted effect of over 40% in size
HepG2 viability = counter-screen for TGF-b inhibitors: cytotoxicity in HepG2 cells | HepG2 CAGA-GFP viability, ATP luminescence, 18 h | AID 588856 | Potency, µM (highest dose often 46.1 µM), without a hit: at the highest dose activity change, negative = cytotoxicity, actives largely listed as cytotoxic | 410,000 tested, 0.76% active; note: potency is the fitted concentration of half-maximal effect
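HepG2 CAGA-GFP cells (1000/well, DMEM with 1% FBS) received compound, then TGF-beta at 500 pg/mL final, and were incubated 18 hours at 37 degrees C. Viability was read by CellTiter-Glo luminescence. Media-only wells were set as complete cell-killing and DMSO as no toxicity.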
TGFb inhibitor = blocks TGF-b signaling; HepG2 CAGA-GFP TGF-b/SMAD3 reporter, GFP fluorescence, 18 h; TGF-beta stimulated, 500 pg/mL final; Potency, µM (top dose mostly 46.1 µM), for inactives: at the highest dose activity, negative = inhibition, usual class: inhibitors; 410,000 tested, 1.2% active; AID 588855; note: potency is the fitted concentration of half-maximal effect; % is set by controls: 0 for no effect and ±100 for the full control effect; nearly all actives have a fitted effect of over 65% in size
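Smad-responsive CAGA-GFP expression was quantified in HEPG2 cells exposed to compounds and 500 pg/mL final TGF-beta for 18 h at 37 degrees C; unstimulated wells defined full inhibition.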
DRD3 agonist = activates the human D3 dopamine receptor; max activation, %; 410,000 tested, 0.58% active; D3R DiscoveRx beta-arrestin cells, luminescence, 90 min; AID 652048; in the data active = max activation above about 30%; note: 0% is about no effect
Target sequence (P35462 whole entry, looked up): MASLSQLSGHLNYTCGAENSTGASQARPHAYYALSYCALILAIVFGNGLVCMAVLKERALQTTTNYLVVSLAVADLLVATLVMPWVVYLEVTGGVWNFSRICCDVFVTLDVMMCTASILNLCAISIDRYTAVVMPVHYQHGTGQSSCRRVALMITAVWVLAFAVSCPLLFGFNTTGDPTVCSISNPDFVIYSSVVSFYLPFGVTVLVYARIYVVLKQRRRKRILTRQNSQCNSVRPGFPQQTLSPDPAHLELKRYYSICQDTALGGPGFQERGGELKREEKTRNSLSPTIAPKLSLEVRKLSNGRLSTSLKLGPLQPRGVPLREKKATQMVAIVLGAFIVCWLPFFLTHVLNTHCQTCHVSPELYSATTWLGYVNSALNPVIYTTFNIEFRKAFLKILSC
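Cells at 1500/well, incubated overnight, then treated with pinned compounds (dopamine as control) for 90 min at 37 degrees C. DiscoveRx reagent added for 30 - 60 minutes at room temperature; luminescence read.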
D3 antag = antagonists of human D3 dopamine receptor. P35462. D3R cells, DiscoveRx beta-arrestin luminescence, antagonist mode; stronger effect = lower value. max response, negative = inhibition, %. 360,000 tested, 2.5% active; in the data active = max response below about -50%; inconclusive = no clear call, values can overlap the other calls; note: % is set by controls: 0 for no effect and ±100 for the full control effect
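Cells plated overnight at 1500 cells/well, then exposed to library compounds with dopamine controls for 90 minutes at 37 degrees C. DiscoveRx reagent added for 30–60 minutes at room temperature; luminescence read, quantitative HTS format.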
* marks the source's active call; other numbers are inactive results; i = inactive; ? = inconclusive; / = not tested or not shown; ! = repeats disagree. Unless noted, calls come from the whole dose curve; as a rule, active = well fitted curve in the direction sought with a large enough effect; inconclusive = small, poorly fitted or top-dose-only effect, or another doubt; inactive = no such curve, though single readings can be large; an effect the other way counts as inactive or inconclusive.

SMILES	ATXN2 expr inh	S2 tox	HepG2 viability	TGFb inhibitor	DRD3 agonist	D3 antag
CSc1ccc(/C=N/NC(=O)CN2CCN(Cc3ccc(Cl)cc3)CC2)cc1	-12%	i	-34%	-49%	-10	?
OC(c1ccccc1)c1nc(-c2cccc(F)c2)cs1 (configuration not stated)	11%	i	-3%	8%	-8	-55*
CCn1c(/C=C/c2c(C)n(CC)c3ccccc23)nc2ccccc2c1=O	2%	?	25%	15%	35*	57
Cc1ccc(C(C)C)c(OCC(=O)N/N=C/c2cccn2C)c1	/	i	-14%	?	31*	37
C[C@]12O[C@H](C[C@]1(O)CO)n1c3ccccc3c3c4c(c5c6ccccc6n2c5c31)CNC4=O	/	/	/	/	-16	/
Cc1ccc2nc(C(C)(C)C)c(Cc3ccsc3)n2c1	14%	?	-43%	?	-9	-107*
COc1ccccc1C1N=C(Nc2nc3ccccc3o2)NC2=C1C(=O)CC(C)(C)C2 (configuration not stated)	/	/	3%	-10%	/	/
O=C(N/N=C/c1cccs1)c1cc(-c2ccncc2)nc2ccccc12	-23%	i	-22%	?	-19	-24
O=C(COc1ccccc1)N(Cc1cccnc1)c1nc2c(F)cccc2s1	/	/	-16%	?	7	/
CCC(C)Sc1cccc(-c2nc3ccc(C)cn3c2NCc2ccccc2)c1 (configuration not stated)	?	?	11µM*	10µM*	17	43
COc1ccc(-n2c(C)c([N+](=O)[O-])c3ccc(O)cc32)cc1	37%	/	/	/	/	/
C/C(=N\NC(=O)c1ccc(N/N=C(\C)c2ccc(O)cc2)cc1)c1ccc(O)cc1	/	?	11µM*	13µM*	-1	24
CN(C)S(=O)(=O)c1cccc(NC(=S)Nc2cccc3cnccc23)c1	-25%	i	-36%	-12%	-15	-59*
O=C(NCCN1CCC(n2c(=O)[nH]c3ccccc32)CC1)c1ccc(F)cc1F	4%	i	/	/	-14	-109*
CC(=O)Nc1ccccc1OCc1cc(=O)n2c3c(sc2n1)CCCC3	12%	i	1%	-9%	60*	/
O=C(CCn1c(=O)c2cccn2c2ccccc21)Nc1ccc(F)cc1	-10%	i	0%	-2%	-20	-65*
C[C@H]1CN([C@@H](C)CO)S(=O)(=O)c2ccc(C3=CCCC3)cc2O[C@@H]1CN(C)C(=O)C1CCCCC1	?	20µM*	-38%	?	-5	-17
O=C(Nc1nnc(-c2cccs2)o1)c1cccc(C(F)(F)F)c1	16µM*	?	-18%	?	4	21
CCCOc1ccc(C(=O)NCC(c2cccs2)N(C)C)cc1 (configuration not stated)	/	i	-28%	-18%	-3	-2
CN(CC(=O)Nc1cccc(F)c1)C(=O)c1cccc(S(=O)(=O)N2CCN(c3ccc(F)cc3)CC2)c1	?	i	-29%	13µM*	-3	-22
Cc1cc(Br)cn2c(Cc3cccc(F)c3)c(-c3ccc(F)cc3)nc12	2%	i	/	/	-2	9
COc1ccc(CCNC(=O)c2ccc3c(c2)N(Cc2c(F)cccc2Cl)C(=O)CS3)cc1OC	/	/	-20%	-6%	6	/
Cc1cc(C)c(C#N)c(N2CCN(CCOc3ccc(Cl)cc3)CC2)n1	?	i	-27%	?	-24	-78*
COc1ccc(CNC(=O)c2ccc3c(c2)N=C(C)c2c(C)ccc(C)c2S3)cc1	2%	?	-22%	?	-5	/
CC1CN(Cc2cccn2-c2ncccn2)Cc2cc(Cl)ccc2O1 (configuration not stated)	/	i	/	/	/	/
SMILES	ATXN2 expr inh	S2 tox	HepG2 viability	TGFb inhibitor	DRD3 agonist	D3 antag
CC(C)(C)c1ccc(C(=O)C[n+]2cc(Br)cc(Br)c2)cc1	/	/	-5%	5%	/	/
COC(=O)c1ccc(-n2nnnc2SCC(=O)Nc2cc(OC)ccc2OC)cc1	-2%	i	8%	1%	6	3
Cc1oc2ncn(CC(C)C)c(=O)c2c1C(=O)NC(C)c1ccccc1 (configuration not stated)	-17%	?	-5%	12%	-6	/
CCCCC(c1nnnn1CC1CCCO1)N1CCN(c2ccccc2)CC1 (configuration not stated)	/	?	7%	-14%	-3	8
CCC(C)(C)n1nnnc1C(c1ccc2ncccc2c1)N1CCN(Cc2ccc3c(c2)OCO3)CC1 (configuration not stated)	-6%	i	-5%	-1%	-19	-24
COc1ccc(/C=N/n2c(=S)n(C)c3ccccc32)cc1OC	-10%	?	-11%	5%	63*	47
Cc1cc(C)n2cc(CSc3ccc(Cl)cc3)nc2n1	6%	i	-29%	-18%	1	1
CNc1cncc(-c2cccc(O)c2)n1	29%	i	-9%	5%	-14	0
Cc1ccc(NC(=O)c2cc3c(=O)n(Cc4ccco4)ccc3nc2C)cc1C	/	/	-17%	?	65*	/
O=C(Nc1ccc(F)c(Cl)c1)C1CCCC1	-27%	i	10µM*	0%	7	12
O=C(CCCOc1ccc(Cl)cc1Cl)N/N=C/c1ccccc1	8%	i	-58%	?	4	13
CC(C)CCNC(=O)c1ccc2c(c1)N(C)C(=O)c1ccccc1S2	8%	i	-7%	15%	-14	-72*
CCOc1ccc(S(=O)(=O)NCCc2sc3nc(-c4ccc(F)cc4)nn3c2C)cc1	/	/	-37%	?	3	/
N#Cc1ccc(OCCOCCNC2CCCC2)cc1	-15%	i	-6%	3%	-12	-50*
O=C(Oc1ccc(Br)cc1C(=O)/C=C/c1ccccc1F)c1ccco1	?	?	-47%	16µM*	-22	?
Cc1ccc(C(=O)Nc2cccc(C(=O)O)c2)cc1S(=O)(=O)N1CCOCC1	?	i	-10%	-15%	3	13
CCOC(=O)c1c(NC(=O)c2cccs2)sc(C)c1CC	8%	i	-32%	-2%	-1	16
Cc1ncc2c(c1CNC(=O)c1ccc3c(c1)OCO3)CCN(C(=O)c1csc3c1CCCC3)C2	/	i	/	/	/	/
COc1cc(OC)c(/C=C/c2nccc3ccccc23)c(OC)c1	/	/	-31%	?	/	/
CN1CCN(CCCNC(=O)Cn2ncc3c4ccccc4n(C)c3c2=O)CC1	5%	i	9%	18%	0	-1
CCOC(=O)N1CCN(Cc2ccc3c(c2)CN(C(=O)c2ccc(C#CC(C)(C)O)o2)CCO3)CC1	/	i	/	/	/	/
O=C(NC(c1ccccc1)c1ccc2ccccc2n1)C1CCN(Cc2ccc(Cl)c(Cl)c2)CC1 (configuration not stated)	?	i	-29%	?	-29	-124*

Compound activity deposited in PubChem BioAssay by National Center for Advancing Translational Sciences (NCATS).
